Bioassay records (PubChem BioAssay)
Rab9 promoter act: activates the Rab9 promoter | Huh7 Rab9 promoter-luciferase reporter, luminescence, 24 h | Potency, µM (highest dose often 9.22 µM), usual class: activators | 2.8% of 320,000 active; further: nearly all actives have a fitted effect of over 60% in size
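Quantitative HTS format; Huh7 Rab9-luciferase reporter cells (1500/well) receive compound 2 h post-plating, incubate 24 h at 37 °C, then get luciferase reagent for 10 min before luminescence reading.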
NPC1 prom act: activates the NPC1 promoter; Huh7 NPC1 promoter luciferase reporter, 24 h; Potency, µM (top dose mostly 9.22 µM), hits mostly activators; 2.4% of 320,000 active; AID 485313; further: nearly all actives have a fitted effect of over 60% in size
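Huh7 cells stably carrying NPC1 promoter–luciferase, plated in Opti-MEM with 10% FBS for 2 h, were exposed to compound in DMSO for 24 h at 37 °C; luciferase reagent was added for 10 min and luminescence read.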
ELG1 genotoxic: inducers of genotoxicity in HEK293T ELG1-luciferase cells; 1.3% of 330,000 active; Potency, µM (titrated, usually from 46 µM), actives largely listed as activators; HEK293T ELG1-luciferase reporter, luminescence, 16 h; further: nearly all actives have a fitted effect of over 60% in size
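DMSO vehicle served as control against compound-treated ELG1-luciferase HEK293T cells; exposure lasted 16 hr at 37 °C and 5% CO2, followed by ONE-Glo luminescence detection after 30 min.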
FLuc counter: firefly luciferase modulation, counter-screen for miR-21 project; purified FLuc, Km substrates, luminescence inhibition; Potency, µM (top dose mostly 57.5 µM), hits mostly inhibitors; 6.9% of 360,000 active; further: nearly all actives have a fitted effect of over 55% in size
Target sequence (P08659 whole entry, looked up): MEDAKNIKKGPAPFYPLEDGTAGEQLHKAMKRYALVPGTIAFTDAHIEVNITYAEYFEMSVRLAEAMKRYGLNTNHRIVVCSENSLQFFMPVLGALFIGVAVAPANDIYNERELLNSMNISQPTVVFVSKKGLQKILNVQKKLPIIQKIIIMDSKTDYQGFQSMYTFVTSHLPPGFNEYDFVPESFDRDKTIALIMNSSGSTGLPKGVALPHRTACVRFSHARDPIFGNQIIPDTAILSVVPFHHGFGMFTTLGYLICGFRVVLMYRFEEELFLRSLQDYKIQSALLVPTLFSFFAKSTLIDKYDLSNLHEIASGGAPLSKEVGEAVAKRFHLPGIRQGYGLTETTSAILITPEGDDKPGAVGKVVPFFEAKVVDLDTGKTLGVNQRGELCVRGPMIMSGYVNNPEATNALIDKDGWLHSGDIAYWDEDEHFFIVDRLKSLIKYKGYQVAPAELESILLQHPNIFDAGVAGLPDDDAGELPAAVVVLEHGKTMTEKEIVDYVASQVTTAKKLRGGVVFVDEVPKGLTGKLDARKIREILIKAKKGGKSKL
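Purified P. pyralis luciferase (10nM final) with 10uM D-luciferin and 10uM ATP (Km levels) in 50mM Tris acetate pH 7.5, 10mM Mg acetate, 0.01% Tween-20, 0.05% BSA; qHTS 6-point titration, ~60 µM downward; luminescence read.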
SMN2 splice up: enhancers of SMN2 splice variant expression; HEK293 SMN2-luciferase splicing reporter, luminescence, 30-36 h; Potency, µM (highest dose often 46.1 µM), hits mostly activators; 2.8% of 210,000 active; AID 1458; further: nearly all actives have a fitted effect of over 55% in size
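HEK293 cells carry an SMN2 […]–luciferase reporter in which exon 7 inclusion puts luciferase in frame. Cells were plated 10-12 h before compound addition, then incubated 30-36 h at 37C. ONE-Glo luminescence was read; sodium butyrate at 4.5 mM final served as control.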
ELG1 repair inh: ELG1-dependent DNA repair inhibition. 2.3% of 330,000 active. HEK293T ELG1-luciferase reporter, luminescence, 16 h; DNA damage induced by 5-fluorouridine. Potency, µM (titrated, usually from 46.1 µM), most hits filed as inhibitors; further: nearly all actives have a fitted effect of over 55% in size
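HEK293T cells expressing luciferase-tagged ELG1 (2,000/well) received 5-Fluorouridine plus compound or DMSO for 16 hr at 37 °C. Luciferase was read by ONE-Glo luminescence after 30 min at room temperature.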
Numbers stand for hits; - = inactive; ? = inconclusive; . = no result shown; [ ] = dose if it differs, or a comment. Compounds with a hit are over-represented: about 9.2% of the library has one in this group of screens. The call rests on the fitted dose curve; in most records, active means well fitted curve in the direction sought with a large enough effect; inconclusive means small, poorly fitted or top-dose-only effect, or another doubt; inactive means no such curve, though single readings can be large; an effect the other way counts as inactive or inconclusive.

SMILES | Rab9 promoter act | NPC1 prom act | ELG1 genotoxic | FLuc counter | SMN2 splice up | ELG1 repair inh
COc1ccc(NC(=O)c2csc3c2CCCC3)cc1 | 3.16µM | 2µM | ? | 3.01µM | 12.6µM | ?
O=C(O)c1cc(NC(=O)c2ccc(Cl)c([N+](=O)[O-])c2)cc(C(=O)O)c1 | - | - | ? | - | - | -
CCOc1ccc(NC(=O)Nc2ccc3snnc3c2)cc1 | . | . | . | - | - | .
CCN(CC)CCNC(=O)Cn1ncc2c([nH]c3ccccc32)c1=O | . | . | . | - | . | .
COc1ccc(OC(=O)c2cc3ccccc3o2)cc1 | - | - | - | 0.54µM | - | -
O=C(c1sccc1Cl)N1CCN(Cc2ccc3c(c2)OCO3)CC1 | - | - | - | - | . | 21µM
S=c1[nH]c2ccccc2s1 | . | . | . | . | - | .
Cc1nc(NC(=O)c2ccccc2)sc1-c1csc(Nc2cccc(Cl)c2)n1 | - | - | - | ? | - | ?
CCOc1cc(NC(=S)NCC2CCCO2)c(OCC)cc1NC(=O)c1ccc(F)cc1 (stereo not given) | - | - | - | 27µM | . | -
COc1ccc(CC(=O)Nc2ccc3c(c2)CCC3)cc1OC | - | - | - | - | - | 10µM
Cc1cc(-c2nc3ccccc3c(=O)o2)ccc1[N+](=O)[O-] | - | - | ? | 2.7µM | . | ?
O=C(COC(=O)CCSc1ccc(F)cc1)NCc1ccc(F)cc1 | . | . | - | . | . | -
O=C(NC1CCCCC1)C(c1ccc2ncccc2c1)N(Cc1cccs1)C(=O)c1cccs1 (stereo not given) | - | - | - | - | - | 16.4µM
COc1cc(C(=O)N(c2ccc(C)c(C)c2)C2C=CS(=O)(=O)C2)cc(OC)c1OC (stereo not given) | - | - | - | - | - | -
C(=N\NCc1ccccc1)/c1ccc2ncccc2c1 | 1.6µM | 1.1µM | 2.6µM | 4.3µM | . | ?
CC(NCc1ccc(S(N)(=O)=O)cc1)C(=O)Nc1cc([N+](=O)[O-])ccc1Cl (stereo not given) | - | - | - | - | - | -
O=C(Nc1cc2c(cc1C(=O)c1ccccc1Cl)OCCO2)c1ccc(Br)cc1 | . | . | . | - | - | .
N#C/C(=C\c1cccs1)C(=O)Nc1ccccn1 | 1.6µM | 2.2µM | ? | 3.4µM | . | ?
CCCC1Oc2ccccc2C(=O)N(CC(=O)c2ccc3c(c2)OCCO3)C1=O (stereo not given) | ? | - | ? | 6µM | . | ?
COc1ccc(NC(=O)CN(C)C(=O)c2cn(-c3ccccc3)nc2-c2ccc(OC)cc2)cc1 | - | - | - | - | . | ?
CCOc1ccc(NC(=O)Cc2ccccc2)cc1 | 2.8µM | 3.5µM | ? | 21µM | 8.9µM | ?
CCOc1ccc(NC(=O)Cn2cc(C(=O)c3ccc(CC)cc3)c(=O)c3ccc(C)nc32)cc1 | . | . | . | - | . | .
O=C(CCc1ccccc1)Nc1nc2c(F)cc(F)cc2s1 | - | ? | - | 17µM | . | ?
CC(=O)CCC(=O)N1CCCC(CNC(=O)c2ccc(-c3ccccc3)cc2)C1 (stereo not given) | - | - | - | 10.7µM | . | -
COc1ccccc1Nc1nc(NCc2ccco2)c2ccccc2n1 | - | - | - | 19µM | . | 21µM
SMILES | Rab9 promoter act | NPC1 prom act | ELG1 genotoxic | FLuc counter | SMN2 splice up | ELG1 repair inh
CCN(CC)c1ccc(C(=O)NNC(=O)CCl)cc1 | - | - | - | - | - | -
O=C(O)/C=C/C(=O)Nc1ccc(S(=O)(=O)N2CCCC2)cc1 | - | - | - | - | - | -
Cc1ccc2[nH]c(O)c(N=Nc3ccccc3C)c2c1 | - | ? | - | ? | . | -
Brc1cccc(-c2n[nH]c(-c3ccccc3)n2)c1 | 3.5µM | 6.3µM | 2.3µM | 3µM | 10µM | ?
C#CCn1c(/C=C/c2ccc(Cl)cc2)nc2ccccc21 | . | . | . | 0.19µM | 2.51µM | .
Cc1cccc(NC(=S)Nc2cccc3ccccc23)c1 | - | - | - | - | . | -
CCOC(=O)C(=O)Nc1ccc(F)cc1 | - | - | - | - | - | ?
COc1cccc(NC(=O)CSC2=NN3CCCC(=O)N=C3S2)c1 | - | - | - | - | . | -
COc1ccc([C@H]2C=C3CN(C(=O)OC(C)(C)C)S(=O)(=O)[C@H]3C[C@H]2OC(=O)c2cccs2)cc1 | - | - | - | - | . | -
Nc1ccc(C(=O)N/N=C/c2cn(Cc3ccc(F)cc3)c3ccccc23)cc1 | - | - | - | ? | . | -
CCCCC1=NN(C(=O)c2cccnc2)C(O)(C(F)(F)F)C1 (stereo not given) | - | - | - | - | . | -
COc1ccc(-c2nn(-c3ccccc3)cc2/C=N/NC(=S)NC(C)C)cc1OC | - | - | - | - | - | 12µM
Cc1ccc(N2C(=O)CC3(CCCC3)CC2=O)cc1 | - | - | - | 11µM | . | ?
CCCc1ccc(-c2cc(C(=O)N3CCN(c4ccccn4)CC3)c3ccccc3n2)cc1 | ? | ? | ? | 0.11µM | . | ?
CC(C)CCNC(=O)c1cccc(C(=O)NCCC(C)C)c1 | - | - | - | - | - | -
CCOCC(=O)Nc1cc(C(=O)OC)cc(C(=O)OC)c1 | - | - | - | - | - | -
CCOC(=O)N1CCC(NC(=O)CCc2nc(-c3ccc(C)cc3)no2)CC1 | - | - | - | - | - | 13µM
COc1ccc(OCc2cc(C(=O)N3CCN(C4CCCC4)CC3)no2)c(Cl)c1 | ? | 3.16µM | ? | 21.3µM | . | ?
COc1ccc(C(=O)Nc2ccc3oc(-c4cccnc4)nc3c2)cc1 | . | . | . | ? | - | .
O=C(Cn1c(-c2cccs2)cc2cc(Cl)ccc21)N1CCN(c2ccccc2F)CC1 | . | . | . | - | . | .
CS(=O)(=O)N1CCN(C(=O)c2cc(-c3ccccc3)nc3ccccc23)CC1 | - | - | - | ? | - | -
CC1CCCCN1C(=O)c1ccc(OC2CCN(S(=O)(=O)N(C)C)CC2)cc1 (stereo not given) | - | - | - | ? | . | 9.2µM
CC(C)=NNc1ncnc2nc[nH]c12 | . | . | . | . | -[9.22 µM] | .
Cc1nn(Cc2ccccc2)c(Cl)c1C(=O)NCc1ccc(C)n1C | - | - | - | - | - | -
COc1ccc(N2Cc3ccccc3C2=O)cc1 | 0.5µM | ? | 1.8µM | 3.4µM | . | ?
SMILES | Rab9 promoter act | NPC1 prom act | ELG1 genotoxic | FLuc counter | SMN2 splice up | ELG1 repair inh
Cc1cccc(-n2ncc3c(NCCCO)ncnc32)c1 | 1.12µM | 2.51µM | 3.66µM | 6.75µM | 11.2µM | ?
Cc1ccc(-n2nc3c(c2NC(=O)CC(C)C)CS(=O)(=O)C3)c(C)c1 | - | - | - | - | . | -
CC(C)CC(=O)Nc1nnc(-c2ccco2)s1 | 2.5µM | ? | 16µM | ? | - | ?
O=C(NCc1cccnc1)c1cc(-c2ccccc2)on1 | ? | - | 21µM | ? | 16µM | ?
CC(C)(C)C1CCc2c(C(=O)N/N=C/c3cccs3)csc2C1 (stereo not given) | ? | ? | - | 5.4µM | 14µM | ?
O=C1CC(c2ccccc2Cl)c2c(sc3c(=O)[nH]c(CCl)nc23)N1 (stereo not given) | - | - | - | - | . | ?
